From PubChem
The list is not random: actives were taken first. Their share in the collection is about 21%.
DT40 TDP1 CPT – growth inhibition of DT40 Tdp1-/-;hTDP1 cells with camptothecin (screen for TDP1 inhibitors); chicken DT40 Tdp1-/-;hTDP1 cells + 20 nM CPT, ATP luminescence, 48 h; Potency, µM (titrated, usually from 46.2 µM), for the others: at the top dose activity change, negative = growth inhibition, hits mostly inhibitors; 12% of 420,000 active; note: potency is the fitted concentration of half-maximal effect; % is set by controls: 0 for no effect and ±100 for the full control effect; nearly all actives have a fitted effect of over 55% in size
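Cell growth measured by CellTiter-Glo luminescence after a minimum 48 h, 37 C compound exposure with 20 nM CPT in Tdp1-knockout DT40 cells stably expressing hTDP1, seeded 400/well; qHTS titration format.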
DRD3 agonist – D3 dopamine receptor (human) agonism. P35462. D3R DiscoveRx beta-arrestin cells, luminescence, 90 min. max activation, %. 0.58% of 410,000 active. AID 652048; in the data active = max activation above about 30%; note: 0% is about no effect
Target sequence (P35462 whole entry, looked up): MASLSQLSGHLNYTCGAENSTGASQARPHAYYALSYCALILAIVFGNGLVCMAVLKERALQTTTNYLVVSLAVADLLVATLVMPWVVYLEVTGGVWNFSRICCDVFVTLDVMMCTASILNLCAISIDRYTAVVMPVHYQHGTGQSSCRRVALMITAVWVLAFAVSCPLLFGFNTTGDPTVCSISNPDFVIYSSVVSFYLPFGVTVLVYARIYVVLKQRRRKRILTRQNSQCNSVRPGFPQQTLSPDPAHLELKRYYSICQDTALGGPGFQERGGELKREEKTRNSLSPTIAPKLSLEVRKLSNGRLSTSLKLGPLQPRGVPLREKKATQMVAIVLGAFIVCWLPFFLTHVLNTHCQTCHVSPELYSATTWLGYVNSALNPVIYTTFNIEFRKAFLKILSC
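Agonist-mode cell screen: cells plated at 1500/well and incubated overnight at 37 °C, then exposed to library compounds for 90 min at 37 °C. Detection reagent was added for 30–60 min at room temperature, and luminescence was read.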
TDP1 cell noCPT – qHTS for Inhibitors of human tyrosyl-DNA phosphodiesterase 1 (TDP1): qHTS in cells in absence of CPT | DT40 Tdp1-/- hTDP1 cells, no CPT, ATP luminescence, 48 h | Potency, µM (titrated, usually from 46.2 µM), inactives show top-dose activity change, negative = growth inhibition, hits mostly inhibitors | 15% of 420,000 active; note: potency is the fitted concentration of half-maximal effect; % is set by controls: 0 for no effect and ±100 for the full control effect; nearly all actives have a fitted effect of over 55% in size
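Growth kinetics read by CellTiter-Glo luminescence after ≥48 hr at 37 °C. Cells: DT40 Tdp1-/- stably carrying human TDP1, 400 per well, compound exposure in the absence of CPT (DMSO vehicle).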
ClpP mod – qHTS Assay for Activators of ClpP. ATP-dependent Clp protease proteolytic subunit (Bacillus subtilis (strain 168)), P80244. Potency, µM (top dose mostly 57.5 µM), for inactives: top-dose activity change, negative = active. AID 651965, 2013. 1.9% of 340,000 active. purified B. subtilis ClpP, FRET peptide cleavage, 20 min; active = well fitted falling curve with a large enough effect; inconclusive = small, poorly fitted or top-dose-only effect; inactive = no such curve, though single readings can be large or run the other way; note: potency is the fitted concentration of half-maximal effect; the source files actives as falling curves though it sought activators and does not explain the sign; nearly all actives have a fitted effect of over 65% in size
Target sequence (P80244 whole entry, looked up): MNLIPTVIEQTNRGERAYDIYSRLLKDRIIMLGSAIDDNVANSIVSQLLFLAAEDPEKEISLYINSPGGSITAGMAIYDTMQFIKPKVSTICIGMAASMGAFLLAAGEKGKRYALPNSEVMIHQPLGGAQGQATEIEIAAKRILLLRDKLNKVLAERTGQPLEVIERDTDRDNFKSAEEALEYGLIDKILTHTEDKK
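Buffer: 100 mM Tris/HCl pH8, 100 mM KCl, 0.05% low protease BSA, 2.5% glycerol, 0.01% Tween-20. ClpP 10 microg/mL final; 20 min RT; delta FRET normalized to ADEP and DMSO controls.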
D3 antag – blocks the human D3 dopamine receptor | D3R cells, DiscoveRx beta-arrestin luminescence, antagonist mode; active compounds read low | 2.5% of 360,000 active | P35462 | max response, negative = inhibition, %; in the data active = max response below about -50%; inconclusive = no clear call, values can overlap the other calls; note: % is set by controls: 0 for no effect and ±100 for the full control effect
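Cells expressing the human receptor were seeded at 1500 cells/well, incubated overnight at 37 degrees C in 5% CO2, then exposed to library compounds with dopamine controls for 90 minutes at 37 degrees C before luminescent detection.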
IL-1B inflam inh – inhibitors of inflammasome signaling (IL-1 beta secretion); THP-1 LPS/ATP IL-1B secretion, AlphaLISA, 16 h; active compounds read low; activity change, % at 57.5 µM; 4.7% of 360,000 active; in the data active = activity change below about -50%; inconclusive = mostly about -30% to -49%; note: % is set by controls: 0 for no effect and ±100 for the full control effect
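Secreted IL-1B measured by AlphaLISA bead assay after 16 h compound exposure of THP-1 cells; compounds (final up to 57.5 uM) added 1 h before LPS (250 ng/mL) and ATP (1.25 mM) stimulation; lower signal means less secretion.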
The depositor's hits bear a star; [ ] = dose if it differs, or a comment. Unless noted, calls come from the whole dose curve; as a rule, active = well fitted inhibition curve with a large enough effect; inconclusive = small, poorly fitted or top-dose-only effect; inactive = flat fitted curve, though single readings scatter.

What do the screens show for `Cn1cc(/C=C/c2ccc3ccccc3n2)c2ccccc21`?
DT40 TDP1 CPT: 11µM*; TDP1 cell noCPT: 10µM*; ClpP mod: -7%

Results for CNC(=S)N/N=C/c1c(C(=O)OC)cnn1-c1ccc(F)cc1F ?
DT40 TDP1 CPT: inconclusive; DRD3 agonist: 11; TDP1 cell noCPT: 16µM*; D3 antag: 8; IL-1B inflam inh: 2

How did CNC(C)C(=O)NC(C(=O)NC(C)C(=O)NNc1ccccc1)C(C)C (configuration not stated) do in these assays?
DT40 TDP1 CPT: 20%; DRD3 agonist: 0; TDP1 cell noCPT: -23%; ClpP mod: 1%; D3 antag: -9; IL-1B inflam inh: 20

What do the screens show for `CCOC(=O)NC(NC(=S)Nc1ccccc1[N+](=O)[O-])C(Cl)(Cl)Cl` (configuration not stated)?
DT40 TDP1 CPT: inconclusive; DRD3 agonist: -14; TDP1 cell noCPT: inconclusive; ClpP mod: -1%; D3 antag: inconclusive; IL-1B inflam inh: -10

What do the screens show for `CSc1cccc(NC(=O)N2CCN(S(=O)(=O)c3ccc4c(ccn4C)c3)CC2)c1`?
DRD3 agonist: 1; ClpP mod: -15%

What do the screens show for `CCC(=O)NC(Nc1sc2c(c1C(=O)OC)CCC2)C(Cl)(Cl)Cl` (configuration not stated)?
DT40 TDP1 CPT: 15µM*; DRD3 agonist: 12; TDP1 cell noCPT: 15µM*; ClpP mod: 1%; D3 antag: 3; IL-1B inflam inh: 11

What do the screens show for `Cc1ccc(C)c(S(=O)(=O)Nc2ccc(S(=O)(=O)Nc3onc(C)c3C)cc2)c1`?
DT40 TDP1 CPT: -13%; DRD3 agonist: 1; TDP1 cell noCPT: -21%; ClpP mod: 0%; D3 antag: -52*; IL-1B inflam inh: 18

What do the screens show for `CS(=O)(=O)Nc1ccc2c(c1)[C@@H]1C[C@@H](CC(=O)NCc3cccnc3)O[C@H](CO)[C@@H]1O2`?
DT40 TDP1 CPT: -23%; DRD3 agonist: 12; TDP1 cell noCPT: -12%; ClpP mod: 1%; D3 antag: 23; IL-1B inflam inh: 32

What do the screens show for `N#CC1=C(N)N(c2ccc(F)cc2)C2=C(C1c1ccc(O)cc1)S(=O)(=O)CC2` (configuration not stated)?
DT40 TDP1 CPT: 21µM*; DRD3 agonist: 5; TDP1 cell noCPT: inconclusive; D3 antag: -3; IL-1B inflam inh: 0

What do the screens show for `O=C(Nc1ccccc1)c1cccc(S(=O)(=O)Nc2cccc(F)c2)c1`?
DT40 TDP1 CPT: inconclusive; DRD3 agonist: 9; TDP1 cell noCPT: 26µM*; ClpP mod: -1%

What do the screens show for `COc1ccccc1/C=C\C(=O)OC[C@@H]1CCCN2CCCC[C@H]12`?
DT40 TDP1 CPT: 13%[9.04 µM]; TDP1 cell noCPT: 2%[9.04 µM]

What do the screens show for `CCOC(=O)C1CCCN(C(=O)C2CCCN(S(=O)(=O)c3ccc4c(c3)oc(=O)n4C)C2)C1` (configuration not stated)?
DT40 TDP1 CPT: -20%; DRD3 agonist: 2; TDP1 cell noCPT: inconclusive; ClpP mod: 0%; D3 antag: 1; IL-1B inflam inh: 4

What do the screens show for `Cc1ccc(C(=O)OCC(=O)Nc2cc(C(C)(C)C)no2)c(C)c1`?
DT40 TDP1 CPT: inconclusive; DRD3 agonist: 0; TDP1 cell noCPT: inconclusive; ClpP mod: 1%; D3 antag: 11; IL-1B inflam inh: -9

Results for CCCn1nc([N+](=O)[O-])c(C(C#N)c2nc3ccccc3o2)c(Cl)c1=O (configuration not stated) ?
DT40 TDP1 CPT: inconclusive; DRD3 agonist: -6; TDP1 cell noCPT: -25%; ClpP mod: -6%; D3 antag: -61*; IL-1B inflam inh: -82*

What do the screens show for `O=C(Nc1ccccn1)c1cc2ccccc2o1`?
DT40 TDP1 CPT: 10µM*; DRD3 agonist: -7; TDP1 cell noCPT: inconclusive; ClpP mod: 0%; D3 antag: 10; IL-1B inflam inh: -97*

Results for Cc1cc(-c2nnc(SCC(=O)Nc3nccs3)o2)no1 ?
DT40 TDP1 CPT: 0%; DRD3 agonist: 9; TDP1 cell noCPT: 19%; ClpP mod: 1%; D3 antag: 31; IL-1B inflam inh: -8

How did CC12CCC(=O)C=C1CCC1C2C(O)CC2(C)C(c3csc(N)n3)CCC12 (configuration not stated) do in these assays?
DT40 TDP1 CPT: 3.7µM*; DRD3 agonist: 7; TDP1 cell noCPT: 3.3µM*; D3 antag: 11; IL-1B inflam inh: -17

What do the screens show for `O=C(CN1C(=O)c2ccccc2Sc2ncccc21)Nc1cccc(C(F)(F)F)c1`?
DT40 TDP1 CPT: 18µM*; DRD3 agonist: -5; TDP1 cell noCPT: inconclusive; ClpP mod: 9%

Results for CC(=O)Nc1nn(C)c2nc3ccc(C)cc3cc12 ?
DT40 TDP1 CPT: -13%; DRD3 agonist: 0; TDP1 cell noCPT: inconclusive; ClpP mod: -10%; D3 antag: 18; IL-1B inflam inh: -14

How did Cc1cccc(N2CCN(CCCNC(=O)c3nnc(Cc4c(F)cccc4Cl)o3)CC2C)c1 (configuration not stated) do in these assays?
DT40 TDP1 CPT: 23µM*; DRD3 agonist: -3; TDP1 cell noCPT: inconclusive; ClpP mod: -2%

How did CC1(c2ccccc2Cl)NC(=O)N(CC(=O)Nc2ccc(N3CCOCC3)cc2)C1=O (configuration not stated) do in these assays?
DT40 TDP1 CPT: 13%; DRD3 agonist: 4; TDP1 cell noCPT: 12%; ClpP mod: 0%; D3 antag: 8; IL-1B inflam inh: 2

Results for COc1ccc(-c2csc3nc(C)nc(N4CCN(C(C)=O)CC4)c23)cc1OC ?
DT40 TDP1 CPT: -25%; DRD3 agonist: -3; TDP1 cell noCPT: inconclusive; D3 antag: 7; IL-1B inflam inh: 0

Results for COc1cccc(CN(C)C(=O)CCN(c2ccccc2)S(=O)(=O)c2ccc(C)cc2)c1OC ?
DT40 TDP1 CPT: 26µM*; DRD3 agonist: -5; TDP1 cell noCPT: 16µM*; D3 antag: 10; IL-1B inflam inh: -10

Results for COc1cccc(Nc2nc3ccccc3nc2NS(=O)(=O)c2cccs2)c1 ?
DT40 TDP1 CPT: 9.2µM*; DRD3 agonist: -6; TDP1 cell noCPT: 10µM*; ClpP mod: inconclusive; D3 antag: -23; IL-1B inflam inh: inconclusive

How did CC1CCN(C(=O)CCCC(=O)N2CCC(C)CC2)CC1 do in these assays?
DT40 TDP1 CPT: -13%; DRD3 agonist: -6; TDP1 cell noCPT: 7%; ClpP mod: 0%; D3 antag: 1; IL-1B inflam inh: 10
